Test results taken from PubChem BioAssay AID1422 (Emory University Molecular Libraries Screening Center, 2008).
Values joined by “and” are separate entries in the source; they are usually repeats but may differ in a detail not shown here. Equal values may be shown once. In all, about 260,000 compounds went through this assay and about 1,300 (0.5%) were called active.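 The calls were made as follows: active = percent inhibition above 40 after rounding to a whole number; inactive = the rest.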 This excerpt belongs to a sample that is enriched for actives. Some compounds were tested as several samples or in several runs, with calls that do not always agree.

Biological target: Prostaglandin E2 receptor EP2 subtype (Homo sapiens) (UniProt P43116)
Assay: blockers of PGE2-driven EP2 cAMP signalling – TR-FRET cAMP, C6 glioma cells, primary screen (AID 1422);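 also: rat C6 glioma host cells with rolipram phosphodiesterase inhibitor present; the protocol text gives 20 µM as final concentration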
Conditions: C6 glioma cells expressing human EP2, cAMP TR-FRET; at 25 µM; stronger effect = higher value; cells stimulated with saturating PGE2

Prostaglandin E2 receptor EP2 subtype (Homo sapiens), sequence (P43116 whole entry, looked up): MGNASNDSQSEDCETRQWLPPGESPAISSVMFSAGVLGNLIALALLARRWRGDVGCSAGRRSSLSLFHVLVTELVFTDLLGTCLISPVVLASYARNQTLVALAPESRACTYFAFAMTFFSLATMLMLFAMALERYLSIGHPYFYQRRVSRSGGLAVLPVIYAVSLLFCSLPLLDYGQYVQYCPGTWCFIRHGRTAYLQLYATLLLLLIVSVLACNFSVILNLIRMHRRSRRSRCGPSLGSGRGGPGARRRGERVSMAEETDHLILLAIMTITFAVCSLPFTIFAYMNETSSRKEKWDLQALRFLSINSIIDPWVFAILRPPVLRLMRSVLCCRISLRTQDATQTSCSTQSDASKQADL

SMILES	inhibition
Cc1ccc(CNS(=O)(=O)c2cccc(S(=O)(=O)N3CCCC3)c2)cc1	10.8% (inactive)
CCc1c(-c2ccccc2)nc(N)c(C#N)c1-c1cccs1	5.93% (inactive)
CC(C)(C)C1=NN(CC(=O)NCc2ccncc2)C(=O)c2cc3ccccc3n2C1	4.49% (inactive)
CC1(C)CC2CC(C)(CN2C(=O)c2ccc(Cl)cc2)C1 (configuration not stated)	13.4% (inactive)
Cc1[nH]nc2c1C(c1ccc(OCC(=O)N3CCCC3)cc1)C(C#N)=C(N)O2 (configuration not stated)	10.8% (inactive)
Cc1ccc(C2C3=C(Nc4[nH]n(-c5ccccc5)c(=O)c42)c2ccccc2C3=O)cc1 (configuration not stated)	10.2% (inactive)
NC(N)=N/N=C/c1ccc(OCc2ccc(Cl)cc2Cl)cc1	97.3% (active)
O=C(O)COc1c(Cl)cc(Cl)c2cccnc12	16.4% (inactive)
O=c1oc2ccccc2cc1-c1csc(Nc2ccc(O)cc2)n1	4.13% (inactive)
COC(=O)c1c(NC(=O)Cc2cccs2)sc(C(=O)Nc2cccc(Cl)c2)c1C	8.6% (inactive)
COc1ccc(NC(=O)CSc2nnc3c4c5c(sc4ncn23)CC(C)CC5)cc1 (configuration not stated)	46.8% (active)
CCn1c(C)cc2cc(NC(=O)CCCn3nc(C)cc3C)ccc21	6.1% (inactive)
Cn1c(=O)c2c([nH]c(=O)n2Cc2cccc3ccccc23)n(C)c1=O	11.4% (inactive)
Cc1cc2cc3c(cc2n2c(SCC(=O)Nc4ccc(Cl)cc4)nnc12)OCCO3	19.1% (inactive)
CCc1ccc2nc3sc(C(=O)Nc4nnc(CC)s4)c(N)c3cc2c1	90.2% (active) and 26.4% (inactive)
CC1=CC(C)(C)N(C(=O)CSc2nccn2C)c2cc(C)ccc21	17.5% (inactive)
CS(=O)(=O)c1ccc(Cl)c(NC(=O)Nc2ccccc2)c1	6.72% (inactive)
COC(=O)c1ccc(Cn2nc([N+](=O)[O-])c(Cl)c2C)cc1	12.7% (inactive)
C/C(N[O-])=C(\C)[N+]([O-])=[Co].CC(=N\[O-])/C(C)=N/[O-].[CH2-]CCN1CCOCC1.c1ccncc1	42.1% (active)

SMILES	inhibition
COc1cc(/C=N/Nc2nc3ccccc3s2)ccc1O	16.7% (inactive)
CC(C)OCCCNc1ncnc2c1[nH]c1ccc(F)cc12	46.2% (active)
CCCN1C(=O)/C(=C/N(C(C)=O)c2ccccc2)SC1=S	12.5% (inactive)
O=S(=O)(O)c1ccc(O)c2ncccc12.O=S(=O)(O)c1ccc(O)c2ncccc12.[Zn]	45.1% (active)
O=[N+]([O-])c1cc(Br)c(O)c(/C=N/Nc2nc3ccccc3s2)c1	77% (active)
O=C(CN1C(=O)[C@@H]2CCCN2C(=O)c2ccccc21)Nc1ccc2c(c1)OCCO2	6.18% (inactive)
CC(C)(C)NCC(O)COc1cccc2[nH]c(=O)[nH]c12 (configuration not stated)	13.5% (inactive) and 12.7% (inactive)
CCOc1ccccc1NC(=O)CSc1nnnn1-c1ccc(F)cc1	10.9% (inactive)
CC(NC(=O)Nc1ccccc1)C(c1cccs1)N1CCN(c2ccccc2)CC1 (configuration not stated)	6.9% (inactive)
COc1ccc(CN(Cc2cccnc2)C2CC(C)(C)NC(C)(C)C2)cc1OC	9.23% (inactive)
O=C(O)CC1=C(Nc2ccccc2)C(=O)N(c2ccccc2)C1c1ccc(Cl)cc1 (configuration not stated)	5.93% (inactive)
O=C(NC1CCCC1)C(c1ccccc1F)N(Cc1ccco1)C(=O)Cc1c[nH]c2ccccc12 (configuration not stated)	11.9% (inactive)
Cc1cccc2cc(CN(Cc3ccco3)S(=O)(=O)c3cccc4nsnc34)c(=O)[nH]c12	24.1% (inactive)
CCN1CCN(CCNC(=O)c2ccc(/C=C3/Sc4ccccc4N(Cc4cccc(C)c4)C3=O)cc2)CC1	15.1% (inactive)
COc1ccc(OCCCC(=O)Nc2nc(-c3ccc(OC)cc3)cs2)cc1	12.9% (inactive)
O=C(c1ccncc1)c1ccc([N+](=O)[O-])cc1	8.78% (inactive)
CC(C)(C)c1cnnn1-c1ccc(S(N)(=O)=O)cc1	3.83% (inactive)
COc1ccc(C(c2nnnn2C(C)(C)C)N2CCN(c3ccc(OC)cc3)CC2)cc1 (configuration not stated)	10.7% (inactive)
O=C(/C=C/c1ccc(Cl)c([N+](=O)[O-])c1)c1ccc(O)cc1	2.09% (inactive)

SMILES	inhibition
c1ccc(-c2cc3c(NCC4COc5ccccc5O4)ncnc3s2)cc1 (configuration not stated)	99.7% (active)
C=CCn1c(NC)nc2c1c(=O)n(C)c(=O)n2C	7.03% (inactive)
COc1ccccc1NC(=O)CSc1ncnc2sc3c(c12)CCC(C)C3 (configuration not stated)	15.3% (inactive)
CCOc1cc(-c2c(C#N)c(N)nc(-c3ccccc3)c2CC)ccc1O	42.1% (active)
Cc1nc(NC(=O)CSc2nnc3c(C)cc4cc5c(cc4n23)OCCO5)sc1C	40.1% (active)
Cc1ccc(-n2c(SCC(=O)NC(C)(C)C)nnc2-c2cccnc2)cc1C	15.1% (inactive)
COCCn1c(N2CCCC2)nc2c1c(=O)n(C)c(=O)n2C	7.42% (inactive)
CC1CCN(C(=O)CSc2nc3ccccc3n2Cc2ccccc2)CC1	11.6% (inactive)
CCOC(=O)c1c(-c2ccc(C)cc2C)csc1NC(=O)CSc1nnnn1C	44.2% (active)
Oc1ccccc1-c1nc2cnccn2c1NCc1ccccc1	9.33% (inactive)
Cc1ccc(-n2ccc(=O)c(C(=O)O)n2)cc1	11.4% (inactive)
CC(C)OCCCNC(=O)c1cc(Sc2ccc(F)cc2)nc2ccccc12	8.64% (inactive)
Cc1ccc(N2CCCC2=O)cc1S(=O)(=O)NC1CCCNC1=O (configuration not stated)	5.07% (inactive)
COc1ccc2[nH]c(=O)c(CN(Cc3ccc4c(c3)OCO4)S(=O)(=O)c3ccc(F)cc3)cc2c1	12% (inactive)
Cc1cc2nc(-c3ccc(SCC(=O)N4CCCCC4C)nc3)[nH]c2cc1C (configuration not stated)	12.4% (inactive)
O=C(O)c1nn(-c2ccc(Cl)cc2)c2c1C(=O)c1ccccc1C2=O	42.4% (active)
COc1ccccc1CSc1nc2ccccc2[nH]1	-5.57% (inactive)
CC(=O)Nc1cc(C(=O)O)ccc1S(=O)(=O)c1ccc(Cl)cc1	5.25% (inactive)
CCc1ccc2nc3sc(C(=O)NCc4ccc5c(c4)OCO5)c(N)c3cc2c1	13.9% (inactive)
